Screens (PubChem)
USP2a block = USP2a (human) protease inhibition. O75604. USP2 core, Ub-CHOP2 coupled fluorogenic reporter, 485/531. Potency, µM (doses to about 38.3 µM), hits mostly inhibitors. 330,000 compounds, 0.01% hits
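Cell-free coupled assay: 10nM USP2 core preincubated 30min RT with compound in Tris-HCl pH 8.0/CaCl2/CHAPS buffer, then 25nM Ub-CHOP2 and 25nM reporter substrate; fluorescence (Ex 485/Em 531) read after 60min RT, normalized to NEM inhibition, concentration-response curves fitted.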
S2 tox = reduces viability in counter-screen for ATXN expression inhibitors; 400,000 compounds, 0.49% hits; AID 651635; Potency, µM (highest dose often 56.7 µM), actives largely listed as cytotoxic; S2 cells (HEK-293 line with an ATXN2-luciferase reporter) viability, CellTiter-Fluor protease fluorescence, 24 h; also: nearly all actives have a fitted effect of over 40% in size
ATXN2 expr inh = inhibitors of ATXN2 expression; HEK-293 ATXN2-luciferase reporter, luminescence, 24 h; Potency, µM (top dose mostly 57 µM), hits mostly inhibitors; 360,000 compounds, 0.72% hits; AID 1745845; also: nearly all actives have a fitted effect of over 55% in size
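ATXN2-luciferase reporter cells (luciferase flanked by upstream and downstream ATXN2 gene portions) were treated 24 h at 37 °C with compounds at up to 57 uM. SteadyGlo luminescence gave expression; GF-AFC fluorescence gave viability.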
USP1 inh = blocks the human USP1/UAF1 deubiquitinase complex; recombinant USP1/UAF1, Ub-Rhodamine cleavage fluorescence; Potency, µM (series often up to 57.1 µM), hits mostly inhibitors; 390,000 compounds, 0.23% hits; AID 743255; also: nearly all actives have a fitted effect of over 60% in size
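High-throughput fluorogenic screen: 1nM USP1/UAF1 complex, Ub-Rho substrate 150nM final, 50mM HEPES pH 7.8 with 0.5mM EDTA, 0.1 mg/ml BSA, 1mM TCEP and 0.01% Tween-20.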
IL1B secr inh = inflammasome signaling inhibition, IL-1 beta readout. 360,000 compounds, 4.7% hits. THP-1 LPS/ATP IL-1B secretion, AlphaLISA, 16 h; stronger effect = lower value. activity change, % at 57.5 µM. AID 743279; in the data active = activity change below about -50%; inconclusive = mostly about -30% to -49%
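Secreted IL-1B measured by AlphaLISA bead assay after 16 h compound exposure of THP-1 cells; compounds (final up to 57.5 uM) added 1 h before LPS (250 ng/mL) and ATP (1.25 mM) stimulation; lower signal means less secretion.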
Each line names hits and unclear results; the compound was inactive in the other large screens. Shown are actives, neighbours in structure and some others; about 4.8% of the full set was active somewhere. Unless noted, calls follow the shape of the dose curve; as a rule, active = well fitted curve in the direction sought with a large enough effect; inconclusive = small, poorly fitted or top-dose-only effect, or another doubt; inactive = no such curve, though single readings can be large; an effect the other way counts as inactive or inconclusive.

CC(C)(O)CN(C(=O)C(c1ccccc1)c1ccccc1)C1CCCCC1	IL1B secr inh -63 (no result: USP2a block)
Nc1nn(-c2ccccc2)c(N)c1N=Nc1ccc2c(c1)OCO2	S2 tox inconclusive, USP1 inh inconclusive, IL1B secr inh -97
O=C(NCC(c1ccco1)N1CCCC1)c1ccc(Cl)c(S(=O)(=O)N2CCc3ccccc32)c1 (stereo not given)	S2 tox inconclusive, IL1B secr inh -55
c1ccc2c3c([nH]c2c1)C(C1CCCCC1)N(Cc1ncc[nH]1)CC3 (stereo not given)	IL1B secr inh -87.5
Cc1cc(F)ccc1N1CCC(N2CCN(C(C)C)C(CCO)C2)CC1 (stereo not given)	none
CCc1ccc(-c2cn3nc(C)c(C)nc3n2)cc1	ATXN2 expr inh 5.01µM (no result: S2 tox)
CCOc1ccc(-c2cc3c(=O)n(CC(=O)Nc4cc(F)ccc4C)ccn3n2)cc1	none (no result: USP2a block, IL1B secr inh)
COc1ccc(-c2sc3ccc(N4CCOCC4)cc3c2C#CCO)cc1	S2 tox inconclusive, ATXN2 expr inh 28µM
C=CCn1c(COc2ccc(Cl)cc2)nnc1SCC(=O)N/N=C/c1cccc(O)c1	S2 tox inconclusive
CCOc1ccccc1OCCCC(=O)Nc1ccc(Cl)c(S(=O)(=O)N2CCOCC2)c1	none (no result: ATXN2 expr inh)
COc1ccc(CNC(=S)Nc2ccccc2)cc1Cl	IL1B secr inh inconclusive
COc1cc(CCC(=O)Nc2ccc(Cl)c(C(F)(F)F)c2)cc(OC)c1OC	none
COc1ccc(C(=O)c2sc3nc(C)cc(-c4cccs4)c3c2N)cc1OC	USP1 inh inconclusive, IL1B secr inh -80 (no result: S2 tox)
S=C(NCCc1cccc(Cl)c1)NC1CCCCC1	none
COc1cc(C(=O)OCC(=O)NC2CCCCC2)cc2c1OCCO2	none (no result: ATXN2 expr inh)
COc1ccc(-n2cc(-c3ccccc3)c3c(=O)[nH]cnc32)cc1	IL1B secr inh -82.2
S=C(NCC1CCCO1)c1ccc(Br)cc1 (stereo not given)	IL1B secr inh -84
Cn1nnnc1Sc1ncnc2scc(-c3cccc4c3sc3ccccc34)c12	S2 tox inconclusive, ATXN2 expr inh 16µM (no result: USP1 inh, IL1B secr inh)
CC(CC(c1ccccc1)c1ccccc1)NC(C)(C)C (stereo not given)	none (no result: USP2a block, ATXN2 expr inh, USP1 inh, IL1B secr inh)
CN1CCN(C(=O)c2ccc3c(Cl)c4c(nc3c2)CCCC4)CC1	S2 tox inconclusive
O=C(c1ccco1)N1CCCC(c2nc3c(nnn3Cc3ccccc3)c(=O)[nH]2)C1 (stereo not given)	none
COc1ccc(Cl)cc1NS(=O)(=O)c1cccc(C(=O)NCCCN2CCOCC2)c1	none (no result: USP2a block, ATXN2 expr inh)
CC1CCN(c2ccccc2NC(=O)c2ccc([N+](=O)[O-])o2)CC1	none
CCOc1ccc(N=c2scc(-c3ccc(OC)cc3)n2CCO)cc1	IL1B secr inh inconclusive
CN(C)CC(O)COC(c1ccccc1)c1ccccc1 (stereo not given)	none
O=C1[C@@H]2CSCN2C(=O)CN1Cc1ccc(F)cc1	none
O=C(Nc1ccccc1N1CCN(C(=O)c2ccccc2)CC1)c1cc2ccccc2o1	none
COc1ccc(C(N)c2csc(Nc3cc(Oc4ccccc4)ncn3)n2)cc1 (stereo not given)	S2 tox inconclusive, ATXN2 expr inh inconclusive, IL1B secr inh -84.9 (no result: USP2a block, USP1 inh)
Cc1cccc(NC(=O)c2ccc([N+](=O)[O-])o2)c1C	IL1B secr inh -88.9
COc1cc(CN2CCCC(C(=O)Nc3cccc(-n4cccn4)c3)C2)ccc1F (stereo not given)	IL1B secr inh -66
